Assay outcomes: PubChem, National Center for Advancing Translational Sciences (NCATS)
HT1080-NT tox = qHTS for induction of synthetic lethality in tumor cells producing 2HG: qHTS for the HT-1080-NT fibrosarcoma cell line. Potency, µM (top dose mostly 46.1 µM), without a hit: top-dose activity, negative = less viability, most hits filed as cytotoxic. HT-1080-NT fibrosarcoma viability, CellTiter-Glo ATP luminescence, 48 h. actives 1.6% (n = 360,000);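 also: NT is the 2HG producing partner of a matched IDH1 knockdown line; potency is read from the fitted curve at half-maximal effect; 0% = DMSO-treated cells and -100% = media-only wells without cells; nearly all actives have a fitted effect of over 55% in size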
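A 48-hour cytotoxicity screen used HT-1080-NT cells plated 2 hours before compound delivery. ATP-based CellTiter-Glo luminescence measured viability, normalized to DMSO and no-cell controls.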
HT1080 IDH1KD tx = qHTS for induction of synthetic lethality in tumor cells producing 2HG: qHTS for the HT-1080-IDH1KD cell line; Potency, µM (titrated, usually from 46.1 µM), for the others: at the top dose activity, negative = toxicity, actives largely listed as cytotoxic; actives 2% (n = 360,000); HT-1080 IDH1 knockdown viability, ATP luminescence, 48 h;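 also: potency is read from the fitted curve at half-maximal effect; 0% = DMSO wells and -100% = cell-free medium wells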
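Knockdown cells (IDH1KD HT-1080) received compounds 2 h after plating at 750 cells/well and were kept 48 h at 37 °C in 5% FBS RPMI. A CellTiter-Glo luminescence read gave % activity for curve fitting.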
IL-1B inflam inh = qHTS for Inhibitors of Inflammasome Signaling: IL-1-beta AlphaLISA Primary Screen; THP-1 LPS/ATP IL-1B secretion, AlphaLISA, 16 h; hits give low values; activity change, % at 57.5 µM; actives 4.7% (n = 360,000); AID 743279, 2014; in the data active = activity change below about -50%; inconclusive = mostly about -30% to -49%
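Secreted IL-1B measured by AlphaLISA bead assay after 16 h compound exposure of THP-1 cells; compounds (final up to 57.5 uM) added 1 h before LPS (250 ng/mL) and ATP (1.25 mM) stimulation; lower signal means less secretion.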
ALOX12 inh = Primary qHTS assay for inhibitors of human arachidonate 12S-lipoxygenase (ALOX12): Round 2. Polyunsaturated fatty acid lipoxygenase ALOX12 (Homo sapiens), P18054. purified 12hLO, xylenol orange hydroperoxide absorbance. Potency, µM (top dose mostly 108 µM), inactives show at the highest dose activity change, negative = inhibition, actives largely listed as inhibitors. actives 1.1% (n = 580,000); also: potency is read from the fitted curve at half-maximal effect
Target sequence (P18054 whole entry, looked up): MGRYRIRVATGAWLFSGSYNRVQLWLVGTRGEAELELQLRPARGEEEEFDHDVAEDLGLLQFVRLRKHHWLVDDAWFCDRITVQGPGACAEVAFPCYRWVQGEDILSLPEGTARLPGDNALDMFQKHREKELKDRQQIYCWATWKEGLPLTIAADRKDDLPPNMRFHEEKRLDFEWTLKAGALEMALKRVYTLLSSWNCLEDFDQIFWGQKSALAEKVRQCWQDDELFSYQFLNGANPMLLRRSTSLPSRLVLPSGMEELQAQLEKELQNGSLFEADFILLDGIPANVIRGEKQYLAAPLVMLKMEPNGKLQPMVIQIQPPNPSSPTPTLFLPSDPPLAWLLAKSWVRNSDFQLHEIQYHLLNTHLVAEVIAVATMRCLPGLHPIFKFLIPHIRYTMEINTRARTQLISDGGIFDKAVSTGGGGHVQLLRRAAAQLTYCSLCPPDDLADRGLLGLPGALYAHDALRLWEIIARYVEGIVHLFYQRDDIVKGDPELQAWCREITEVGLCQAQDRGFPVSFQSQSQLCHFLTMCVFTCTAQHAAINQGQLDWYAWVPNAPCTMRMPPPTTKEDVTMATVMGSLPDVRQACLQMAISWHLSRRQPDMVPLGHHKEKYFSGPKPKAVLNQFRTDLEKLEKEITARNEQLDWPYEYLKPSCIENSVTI
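Purified human 12hLO (150 nM final) in 25 mM Hepes, 0.01% Triton X-100, pH 7.0 was preincubated 15 min at room temperature with compound. Then 40 uM arachidonic acid was added, 30 min. Hydroperoxide was read by Fe-XO absorbance ratio 573/405 nm.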
TDP1 cell CPT = qHTS for Inhibitors of human tyrosyl-DNA phosphodiesterase 1 (TDP1): qHTS in cells in presence of CPT. chicken DT40 Tdp1-/-;hTDP1 cells + 20 nM CPT, ATP luminescence, 48 h. Potency, µM (series often up to 46.2 µM), inactives show at the top dose activity change, negative = growth inhibition, hits mostly inhibitors. actives 12% (n = 420,000). AID 686979, 2013; also: potency is read from the fitted curve at half-maximal effect; nearly all actives have a fitted effect of over 55% in size
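Chicken DT40 Tdp1-/- cells stably complemented with human TDP1 were seeded at 400 cells/well in medium containing 20 nM camptothecin, exposed to pin-transferred compounds, and grown at 37 °C for at least 48 hr. Viability was read as ATP luminescence.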
TDP1 cell noCPT = qHTS for Inhibitors of human tyrosyl-DNA phosphodiesterase 1 (TDP1): qHTS in cells in absence of CPT; DT40 Tdp1-/- hTDP1 cells, no CPT, ATP luminescence, 48 h; Potency, µM (highest dose often 46.2 µM), for inactives: at the highest dose activity change, negative = growth inhibition, hits mostly inhibitors; actives 15% (n = 420,000); also: potency is read from the fitted curve at half-maximal effect; nearly all actives have a fitted effect of over 55% in size
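DT40 Tdp1-/-;hTDP1 cells, no CPT (DMSO vehicle only), 400 cells/well; compounds pin-transferred; ≥48 hr, 37 °C; CellTiter-Glo 30 min RT dark, luminescence read.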
* = called active by the depositor; ? = inconclusive; . = no result given; [ ] = remark or other dose. Only a selection was taken, and hits are over-represented in it overall. Unless noted, calls follow the shape of the dose curve; as a rule, active = well fitted curve in the direction sought with a large enough effect; inconclusive = small, poorly fitted or top-dose-only effect, or another doubt; inactive = no such curve, though single readings can be large; an effect the other way counts as inactive or inconclusive. Unless noted, % is scaled to controls: 0 for no effect and ±100 for the full control effect.

SMILES	HT1080-NT tox	HT1080 IDH1KD tx	IL-1B inflam inh	ALOX12 inh	TDP1 cell CPT	TDP1 cell noCPT
Oc1c(Cl)cc(Cl)cc1/C=N/NC(=S)NC1CC2C=CC1C2 (stereo unspecified)	?	20.6µM*	-12.7	?	?	11.6µM*
Cc1ccc2oc(=O)n(CCNC(=O)Nc3ccc(Cl)cc3)c2c1	.	.	.	-22.7%	23.1µM*	16.4µM*
Cc1ccc(NCc2nc3ccccc3n2CCOc2ccccc2)cc1	7.8%	6.2%	-96.4*	1.4%	?	18.4µM*
COc1cccc(N2CCN(C(=O)CC(C)(C)CC3=NS(=O)(=O)c4ccccc4N3)CC2)c1	-13.9%	-11.8%	0.7	8.6%	14.6µM*	4.61µM*
COc1cc(CNC(=O)C2Cn3cccc3C(=O)N2Cc2cccnc2)cc(OC)c1 (stereo unspecified)	.	.	.	41.4%	.	.
O=c1[nH]cnc2c1c(-c1ccccc1)cn2-c1ccc(Br)cc1	-14.7%	-19.1%	?	-7.6%	?	16.4µM*
CN(Cc1ccc(Cl)c(Cl)c1)C(C(=O)NC1CC1)c1ccccc1 (stereo unspecified)	.	.	.	29.7%	.	.
O=C(NCc1cccnc1)C1=NOC2CN(C(=O)Nc3cccnc3)CC12 (stereo unspecified)	.	.	.	-21.6%[6.33 µM]	.	.
O=C(NCc1nnc2ccc(-c3ccccc3)nn12)c1ccccc1OC(F)(F)F	.	.	.	29.5%	.	.
COc1ccc(NC(=O)Cn2c(SCc3ccc(F)cc3)nc3cccnc32)c(OC)c1	.	.	.	-19.0%	?	20.6µM*
CC(C)NC(=O)N1CCC(O)(c2csc(CN(C)Cc3cccnc3)n2)CC1	.	.	.	23.2%[176 µM]	.	.
CCOC(=O)C1(Cc2ccc(Cl)cc2)CCN(Cc2cn(CC)nc2C)CC1	-1.8%	7.2%	?	3.7%	16.4µM*	?
CCOc1ccc(-n2cc(-c3ccccc3)c3c(=O)[nH]cnc32)cc1	-22.6%	-22.7%	-66.7*	?	-5.6%	?
CCn1c(N)c(C(=O)NCCCOC)sc1=S	9.4%	4.6%	-2.2	39.8µM*	9.8%	-22.9%
CCCn1c(=N)n(CC(=O)c2ccc([N+](=O)[O-])cc2)c2ccccc21	-17.1%	-17.5%	-52.9*	?	?	23.1µM*
NC(=O)C1CCN(CC(=O)Nc2oc3ccccc3c(=O)c2-c2ccc(F)cc2)CC1	.	.	.	-13.4%	.	.
CCCn1c(C)cc(C(=O)COc2ccc(C)nc2[N+](=O)[O-])c1C	6.6%	2.7%	18.1	0.5%	?	?
COc1ccc(CC(=O)NNC(=S)NC(=O)c2cccnc2)cc1	7.8%	2.3%	28.2	?	5.1%	?
COc1cccc(NC(=O)N[C@H]2CCN(C(=O)CSC)[C@@H]2C(=O)N[C@H](Cc2ccccc2)C(N)=O)c1	.	.	.	56.3%	.	.
C=C1CC(Cn2cc(Br)c(=O)[nH]c2=O)(c2ccc(-c3ccccc3)cc2)OC1=O (stereo unspecified)	2.31µM*	1.64µM*	-2.4	?	0.0326µM*	0.0259µM*
O=C(c1ccccc1F)N1CCN(c2ccc([N+](=O)[O-])c3ncccc23)CC1	-5.0%	-14.7%	-3.1	-10.3%	14.6µM*	20.6µM*
CCN(CC)Cc1c(O)ccc2c(-c3ccccc3)cc(=O)oc12	-3.0%	6.9%	-2.0	?	-2.2%	-13.9%
